Data reported in PubChem BioAssay AID720596 (The Scripps Research Institute Molecular Screening Center, 2013).
About 1,600 (0.43%) of roughly 370,000 compounds were called active. This is one part of a sample in which actives are shown more often than they occur. Unmarked numbers belong to inactive results. Rule as the data show it: active = inhibition above about 24%; inactive = the rest.

Molecular target: Major prion protein (Homo sapiens) (UniProt P04156)
Experiment: inhibitors of human cell surface prion protein PrPC, primary screen, cell-based, TR-FRET (AID 720596); also: 0% = median of the test wells and 100% = reference compound wells
Conditions: TR-FRET read-out, at 13.8 µM, stronger effect = higher value

Compared with COc1ccc(Cn2cc(COC(=O)N(C)Cc3ccccc3)nn2)cc1, COc1ccc(C(=O)N2CCCCC2c2cc(C(=O)Nc3ccccc3)no2)cc1 (stereo not drawn) is higher in inhibition: 6.15% for the first, 6.89% for the second.

Compared with OCC1(CO)CC2(C1)CC(CO)(CO)C2, COCCNC(=O)C1(C)CCCN(Cc2cccc(F)c2)C1 (stereo not drawn) is higher in inhibition: 2.39% for the first, 10.6% for the second.

Compared with O=C(Nc1cc(F)cc(F)c1)OC1CCC12CCC(c1ccccc1)CC2 (stereo not drawn), O=C(O)c1ccc(F)c(S(=O)(=O)Nc2ccccc2)c1 is lower in inhibition: 4.41% for the first, -4.14% for the second.

Compared with CC(C)(C)c1ccc(C(=O)Nc2cc(Cl)c(Br)cc2C(=O)O)cc1, Cc1cc(C(C)(C)C)cc(S(=O)(=O)Nc2ccc(C(=O)O)cc2)c1C is lower in inhibition: 21% for the first, 0.8% for the second.

Going from CSc1ncc(C(=O)Nc2ccc(C)cc2C)c(C)n1 to Cc1ccc(NC(=O)N2c3ccccc3SC2c2ccco2)c(C)c1 (stereo not drawn), the inhibition rises from -0.45% to 2.15%.

Compared with Cn1cc(CN2CCCCC2c2ccccn2)c(-c2ccc3c(c2)OCCO3)n1 (stereo not drawn), CC(C)N(Cc1nc(-c2ccc3c(c2)OCO3)no1)CC1CCC(=O)N1 (stereo not drawn) is higher in inhibition: -3.25% for the first, 7.11% for the second.

First: CC(C)C(=O)N1CCC2(CC1)Oc1ccc(F)cc1C(=O)C21CC(c2ccccc2)=NO1 (stereo not drawn)
Second: COc1ccccc1CNC(=O)c1cc(-c2cc(F)ccc2OC)n[nH]1
The inhibition of the first is higher: -0.07% for the first, -1.69% for the second.

First: CCCCN(CC)C(=O)C1CCCN(S(=O)(=O)c2cccc3nsnc23)C1 (stereo not drawn)
Second: Cc1c(C(=O)NCCN(C)C)oc2ccc(S(=O)(=O)N3CCCC3)cc12
The inhibition of the first is lower: -27.1% for the first, 1.49% for the second.

Going from COc1cc(C)c(C(C)C)cc1S(=O)(=O)n1ccnc1 to COc1ccc(CCN2C(=O)C3CC=C(C)CC3C2=O)cc1OC (stereo not drawn), the inhibition falls from -1.35% to -3.31%.

Compared with COCn1c(C(O)c2ccccc2)cc2ccccc21 (stereo not drawn), CC1=CCC2C(=O)N(c3cccc(C(=O)NC(C)c4ccccc4)c3)C(=O)C2C1 (stereo not drawn) is lower in inhibition: 6.96% for the first, -1.98% for the second.

Going from O=C(O)C#Cc1cccc2ccccc12 to Nc1nc2c(Br)ccc(Br)c2cc1C(=O)NCCc1ccccc1, the inhibition falls from 17.9% to 6.33%.

First: O=C(c1ccco1)N1CCN(CC(=O)N(C2CCCCC2)C2CCS(=O)(=O)C2)CC1 (stereo not drawn)
Second: O=C(CCN1CCCO1)N1CCCC(N2CCN(c3cccc(C(F)(F)F)c3)CC2)C1 (stereo not drawn)
The inhibition of the first is higher: 7.46% for the first, 1.86% for the second.

First: Cc1ccc(N2C(=O)N3[C@@H]4c5ccccc5OC[C@@H]4[C@@H](c4ccccc4)[C@@]3(C)C2=O)cc1
Second: CC1(c2ccccc2)NC(=O)N(CC(=O)N2CC(=O)Nc3ccccc32)C1=O (stereo not drawn)
The inhibition of the first is lower: -0.71% for the first, 1.68% for the second.

Compared with O=C(CCn1nnnc1CN1CCOCC1)N1CCC(c2ccccc2Cl)C1 (stereo not drawn), CC1(C)CC(=O)C2=C(C1)NCN(CCCN1CCOCC1)C2 is lower in inhibition: 1.76% for the first, -0.29% for the second.

First: N#CC1=C(N)Oc2[nH]c(=S)[nH]c(=O)c2C12C(=O)Nc1ccccc12 (stereo not drawn)
Second: O=C(N/N=C/c1c(O)n(C2CC2)c(=S)[nH]c1=O)c1ccccc1Cl
The inhibition of the first is lower: -0.84% for the first, 6.86% for the second.

Compared with CC(C)CC(N=C1NC(C)(C)Cc2ccccc21)C(=O)O (stereo not drawn), CC(C)CCN1CCC(C)(NC(=O)c2ccccc2)C1=O (stereo not drawn) is lower in inhibition: -0.6% for the first, -6.7% for the second.

First: O=C(CCCCCN1C(=O)C2C3C=CC(C3)C2C1=O)Nc1ccccc1 (stereo not drawn)
Second: O=C(CCS(=O)(=O)c1ccccc1)Nc1ccc(Cl)c(Cl)c1
The inhibition of the first is lower: 3.7% for the first, 4.48% for the second.

Going from Cc1ccc(C)c(NC(=O)C2CC(=O)N(C(C)C)C2)c1 (stereo not drawn) to Cc1ccc(CC(=O)Nc2ccc(S(=O)(=O)N3CCOCC3)cc2)cc1C, the inhibition rises from 1.81% to 10.2%.

First: CC(C)(C)NC(=O)COc1ccc(CNc2ccc3[nH]c(=O)[nH]c3c2)cc1
Second: CCN(c1ccccc1)S(=O)(=O)c1ccc2[nH]c(=O)[nH]c2c1
The inhibition of the first is higher: -1.03% for the first, -6.81% for the second.

Compared with COc1ccc(NC(=O)CN(C)C(=O)CNC(=O)C2CCCCC2)cc1, COc1ccccc1NC(=O)COC(=O)CNC(=O)C1CCCCC1 is lower in inhibition: 7.94% for the first, -3.12% for the second.

First: CN1CCn2cnc(C(=O)NCC(=O)OC(C)(C)C)c2C1=O
Second: Cc1nc(NC(=O)CCC(=O)O)sc1C(=O)N(C)C
The inhibition of the first is lower: -0.34% for the first, 0.26% for the second.

Going from COCC1CCN(C(=O)C2CCC(=O)N(Cc3cccc(C(F)(F)F)c3)C2)CC1 (stereo not drawn) to COc1cc(F)ccc1-c1cc(C(=O)NCC2CCCCC2)[nH]n1, the inhibition falls from 9.85% to 9.68%.

Compared with Cn1cccc1C1(C(F)(F)F)NCCNC1=O (stereo not drawn), O=C(N/N=C/c1c(O)n(C2CC2)c(=S)[nH]c1=O)c1ccccc1 is lower in inhibition: -0.11% for the first, -3.29% for the second.

First: CCC(C)N(C(=O)COC(=O)c1nc(Cl)ccc1Cl)C1CCS(=O)(=O)C1 (stereo not drawn)
Second: Cc1sc2ncnc(SCC(=O)NC3CCS(=O)(=O)C3)c2c1C (stereo not drawn)
The inhibition of the first is lower: 5.66% for the first, 9.26% for the second.

Going from Cc1cc2oc3ccc(NCCC4CCCN4C)cc3c(=O)c2cc1C (stereo not drawn) to COc1ccc(-c2c(C)cc3oc(=O)cc(-c4ccccc4)c3c2C)cc1C=O, the inhibition rises from -13.5% to 4.67%.

Compared with N#Cc1c(-c2ccc(Cl)cc2)c2c([nH]c1=S)CCCC2, O=C1CCCC2=C1C(c1cccs1)CC(=O)N2c1ccc(F)cc1 (stereo not drawn) is higher in inhibition: -2.9% for the first, 0.75% for the second.

Going from CC1CC(=O)Nc2ccccc2N1C(=O)COc1ccc2cc(Br)ccc2c1 (stereo not drawn) to CCC(=O)N1c2ccccc2NC2=C(C(=O)CCC2)C1c1ccco1 (stereo not drawn), the inhibition falls from -0.09% to -1.24%.

First: Cc1ccc(S(=O)(=O)N(C)C)cc1NC(=O)c1ccc(-n2cncn2)c([N+](=O)[O-])c1
Second: O=C(Nc1ccc(N2CCN(C(=O)c3ccccc3)CC2)c(Cl)c1)c1ncn[nH]1
The inhibition of the first is lower: -32.8% for the first, 11.2% for the second.

Compared with COc1ccc2ccccc2c1CNc1nnnn1C, CSc1nnc(CNC(=O)c2ccccc2)n1-c1ccc(F)cc1 is higher in inhibition: -6.2% for the first, 0.49% for the second.

Going from CC1=C(C(=O)Nc2cccc(C(=O)NCC(C)c3ccccc3)c2)SCCO1 (stereo not drawn) to CC(C)c1ccc(NC(=O)[C@@H](NC(=O)N2CC(=O)Nc3ccccc32)C(C)C)cc1, the inhibition falls from 12.5% to 3.7%.

Going from CC(c1cccnc1)N(CCN(C)C)C(=O)Nc1ccc(Cl)c(Cl)c1 (stereo not drawn) to Cc1ccccc1N1CCN(C(=O)c2cccnc2)CC1, the inhibition falls from 2.3% to -4.83%.

Going from COC(=O)c1c(-c2cccs2)csc1NC(=O)CSc1ncnc2sc(C)c(C)c12 to CC(=O)c1c(C)[nH]c(C(=O)OCC(=O)Nc2c(C)n(C)n(-c3ccccc3)c2=O)c1C, the inhibition rises from -2.84% to 6.5%.

Going from CC/C(=N\O)C(C)(C)/[N+]([O-])=C/c1ccc(Br)cc1 to CCN(Cc1ccccc1)C(=O)CN1C(=S)NC(C)(C)CC1C (stereo not drawn), the inhibition falls from 10.7% to 6.01%.

Compared with COc1ccc2c(c1)[C@@]13CCCCC1[C@@H](C2)NCC3 (stereo partly drawn), COc1ccc2c(c1)c(=O)c(C(=O)c1ccc(Cl)cc1)cn2CC(=O)Nc1ccc(F)cc1 is lower in inhibition: 1.48% for the first, 0.3% for the second.

First: Cc1cc2cc(CNC(=O)c3cccs3)ccc2[nH]1
Second: Cc1ccc(Cn2cc(C(=O)NN)c(=O)c3ccc(F)cc32)cc1
The inhibition of the first is higher: 7.85% for the first, -1.23% for the second.

Going from CCCCc1nc2cc(C(=O)NCCc3cnn(C)c3)ccc2o1 to CN(C(=O)COC(=O)CCCc1c[nH]c2ccccc12)c1c(N)n(Cc2ccccc2)c(=O)[nH]c1=O, the inhibition rises from -7.17% to 7.89%.

For FC(F)(F)c1cccc(NC(=S)OC2CCC23CCC(c2ccccc2)CC3)c1 (stereo not drawn), the inhibition was 24.4% (active).
CSc1nccc(NC(=O)c2ccc(C(C)(C)C)cc2)n1 was tested, and the inhibition was 29.4% (active).
With OCCCNc1nccc(-c2cc(Nc3cccc(Cl)c3)ncn2)n1 the inhibition was 29.2% (active).
With CN(O)C(=S)c1ccccc1 the inhibition was 36.8% (active).
In the case of CC(=O)c1nc(N2C(=O)C3CC=C(C)CC3C2=O)sc1C (stereo not drawn), the inhibition is reported as 38.2% (active).
For CC1(C)Cc2ccccc2-c2[nH]c(=S)[nH]c(=O)c21, the inhibition was 78.3% (active).
With COc1ccc(NC(=O)COC(=O)CNC(=O)C2CCCCC2)cc1 the inhibition was 31.5% (active).
With COc1ccc(OC)c(NC(=O)c2cc(-c3cc(F)ccc3OCC3CCCO3)n[nH]2)c1 (stereo not drawn) the inhibition was 84.9% (active).
With Cc1ccc(C(=O)Nc2ccccc2-c2ccccc2)cc1S(=O)(=O)Nc1ccccc1 the inhibition was 25.5% (active).
With COc1cccc2sc3cc(NCC[C@@H]4CCCN4C)ccc3c(=O)c12 the inhibition was 44.1% (active).
With O=C(Nc1ccccc1Cl)/C(Cl)=C(\Cl)S(=O)c1ccccc1 (stereo not drawn) the inhibition was 93.7% (active).
For Cc1[nH]n(-c2ccccc2)c(=O)c1/C=N/NC(=O)c1ccoc1C, the inhibition was 43.4% (active).
For Cn1c(=S)sc2ccc3ccccc3c21, the inhibition was 51.9% (active).
With O=C(CC(O)(C(F)(F)F)C(F)(F)F)Nc1ccc(Cl)c(Cl)c1 the inhibition was 64.7% (active).
In the case of Cc1sc2ncnc(SCC(=O)Nc3ccc(CN4CCCC4)cc3)c2c1C, the inhibition is reported as 33.7% (active).
With O=C1CCCC2=C1C(c1cccs1)n1nc(SCc3ccccc3)nc1N2 (stereo not drawn) the inhibition was 50.8% (active).
For Cc1cc2cc(CNC(=O)c3ccc(S(=O)(=O)N4CCOCC4)cc3)ccc2[nH]1, the inhibition was 27.4% (active).
CN(C)CCNC(=O)c1ccc(Cl)c2cc3ccccc3nc12 was tested, and the inhibition was 34.5% (active).
For O=C(Nc1ccc(N2CCN(C(=O)c3ccccc3)CC2)c(Cl)c1)c1cccnc1, the inhibition was 26.1% (active).
O=C(c1ccc(F)cc1)c1cn(Cc2ccc(F)cc2)c2cc3c(cc2c1=O)OCCO3 was tested, and the inhibition was 34.4% (active).
For N#Cc1c(N)nc2c3c(sc(=N)c2c1N)NC(=O)CC3c1ccccc1Cl (stereo not drawn), the inhibition was 31.5% (active).
